Measurements published in the supplement of paper PMC6555819.

Columns and labels:
Assay in all cases: PBM binding z-score (relative to random genomic background probes); higher = stronger binding; sequences stand for … in GC…GCGATTGACAGCGTAGAATGAAGG
[1] = system: RARb homodimer (NR concentration 270 nM)
In short: (§1)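 Binding z-scores take random background probes as their reference. They come from custom Agilent 4×180K protein-binding microarrays incubated 1 h with ligand-free nuclear receptor dimers, with antibodies against each partner (one per run) detecting binding. Scanned fluorescence was regression-normalized.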

[2] = system: RARg:RXRa (NR concentration 270 nM, RXRa partner concentration 90 nM)
In short: as §1

[3] = system: RARg homodimer (NR concentration 270 nM)
In short: as §1

[4] = system: RXRa DBDmut IVT, anti-RXR (DBD mutation: RXRa K156A/R161A, NR concentration 90 nM)
In short: as §1

[5] = system: RXRa homodimer (NR concentration 180 nM)
In short: as §1

[6] = system: THRa:RXRa (NR concentration 90 nM, RXRa partner concentration 90 nM)
In short: as §1

[7] = system: THRa homodimer (NR concentration 90 nM)
In short: as §1

[8] = system: VDR homodimer (NR concentration 270 nM)
In short: as §1

| Sequence | PBM binding z-score [1] | PBM binding z-score [2] | PBM binding z-score [3] | PBM binding z-score [4] | PBM binding z-score [5] | PBM binding z-score [6] | PBM binding z-score [7] | PBM binding z-score [8] |
| --- | --- | --- | --- | --- | --- | --- | --- | --- |
| TCTTGTAGATCAAGCAGGTTAAGATAGCCTGAGT | 0.14 | 0.091 | 0.0595 | 0.547 | 0.359 | 0.324 | -0.172 | -0.247 |
| CAAACTAGGTCACGAAAGTTCAAAGTCGAATGAC | 5 | 6.73 | 7.67 | 2.96 | 5.99 | 4.31 | 1.46 | 4.82 |
| GATACAGGGTCAACGCCAGAGTACGCGTATTGAT | 3.62 | 5.79 | 6.23 | 2.6 | 6.68 | 3.42 | 1 | 2.52 |
| CCGTACGGGTCACGAGGTTATAGCACGACGAGCG | 4.11 | 6.39 | 5.81 | 1.55 | 7.62 | 3.75 | 0.803 | 1.75 |
| AGAATGAGGTTACCAAAGATCAGAGAAACGCTTG | 0.638 | 2.17 | 1.6 | 1.04 | 2.47 | 2.64 | 0.519 | 0.185 |
| ACAGTCAGGTGATGAAGGTAACTCAGGCTATCAT | 0.23 | 0.23 | 0.365 | -0.243 | 0.405 | 1.19 | 0.0421 | -0.453 |
| ATCGAAAGGTCGAGGTGATTATAGAGAAAGGGAA | 2.72 | 4.24 | 4.23 | 0.927 | 4.29 | 2.54 | 0.338 | 0.821 |
| AGAACGAGGGCACGCTGAGTTGATGGCAGAGTAG | 1.37 | 2.06 | 2.33 | 1.76 | 1.53 | 1.89 | 0.0857 | 1.71 |
| CGTCCAAGGTCAATGCTGGGTCAGTGAAAGCATT | 4.74 | 7.34 | 6.47 | 3.12 | 4.97 | 4.28 | 2.52 | 2.62 |
| ATCTCTAGGTACAGTTCAGTGAAAGATCGATAGA | 0.899 | 0.55 | 0.987 | 1.95 | 0.449 | 0.634 | 0.0799 | 1.77 |
| GCATATAGGTAATACAAGGTGAGAGTCCGATTGT | 0.849 | 0.265 | 0.368 | 0.552 | 0.4 | 3.98 | 0.807 | 0.0557 |
| ATATGTAGGTTATGGGTCATTCAGGTTGGTTCGC | 2.97 | 3.09 | 2.28 | 1.31 | 3.79 | 2.74 | 1.53 | 2.76 |
| AATACAGGGTCACTACGCCAGAGTAGGTACGAAT | 3.19 | 5.26 | 4.83 | 3.03 | 5.7 | 3.5 | 1.33 | 3.21 |
| CCAGACGGGTGAAAGGTAACTCAGTCTGGTACGC | 0.112 | 0.694 | 0.136 | -0.879 | 1.81 | 0.461 | -0.444 | -0.582 |
| AGAACGAGGGCAGGCTGAGTTGATAGCAGAGTAG | 0.683 | 0.569 | 1.17 | 0.639 | 0.342 | 0.523 | -0.552 | 0.453 |
| GATACAGGGTCAGCCAGAGGCCAGAGTATGGAAA | 3.47 | 6.84 | 4.98 | 1.17 | 4.6 | 3.13 | 0.534 | 0.682 |
| CGTCCAAGGCCAAAGGTCAGTGAAGAGATGACGG | 4.6 | 5.87 | 5.18 | 1.13 | 5.47 | 3.24 | 0.341 | 0.884 |
| ATCTCTAGGTAAGACTCAGTTCAGTGGAGAACGC | 0.868 | 0.285 | 0.403 | 0.304 | 0.0842 | 0.884 | 0.583 | 1.57 |
| AGTATGAGGTTACCAAAGATCAGGGAAACGCTTG | 1.09 | 2.17 | 1.83 | 0.98 | 2.63 | 2.87 | 0.98 | 0.48 |
| ACTATTAGTTGACTTGGGGCAACCGATACGACGC | 0.856 | 0.552 | 0.701 | 0.839 | 0.366 | 1.29 | 0.534 | 0.357 |
| CCTCGGAGGACAGAAGATCAGAGCTGTCCGCTTT | -0.501 | -0.0315 | 0.0841 | -0.174 | -0.41 | -0.0672 | -0.73 | -0.8 |
| ATCGACAGGTCGAGGTGAGTATAGAGAAAGGGAA | 0.915 | 1.68 | 1.89 | -0.333 | 1.22 | 1.59 | 0.108 | 0.0129 |
| CCGACTGGGGCAGGGTTACCATAACGCACAGCCA | 1 | 0.693 | 0.718 | -1.08 | 1.06 | 0.632 | -0.0778 | -0.615 |
| TGAATGAGGTTAAAAATCAGGGAACGTGGCGTCG | 0.129 | 1.38 | 0.835 | 1.26 | 2.24 | 1.67 | -0.0675 | 0.4 |
| ATCTCTCGGTAACCAAGTTCAGTGAATGCCGAAC | 1.51 | 0.706 | 0.621 | 0.703 | 0.383 | 0.98 | 0.603 | 2.26 |
| CCCACTGGGCCAAGGTCATTGATCAGTCAAAGCA | 3.19 | 3.57 | 3.06 | 0.687 | 3.2 | 3.3 | 2.16 | 3.07 |
| TCGAGTAGGTTAGGGGCATTCAAAATGGCGTCGA | 0.918 | 0.367 | 0.48 | 0.614 | 0.622 | 1.06 | 0.276 | 1.43 |
| TGAATGAGGTTAAAGATCAGGGCACGTGGCGTCG | 1.91 | 2.84 | 1.59 | 0.869 | 3.95 | 3.35 | 1.32 | 1.03 |
| ACTCGGAGGACAAAGGTCAAAGCTACGCCAGTGA | 5.02 | 7.08 | 6.07 | 1.75 | 6.78 | 4.03 | 0.972 | 2.28 |
